The full ranking holds about 2,300 sequences; the median of “median log2 fold change of GCK-ALFA target abundance (FLAG IP / Myc IP barcode read proportion)” is about 0.095, and the lowest 2% start at about -0.47. The full list was thinned out, with the lowest values kept by preference.
B1: LC3A_28_1162 (protein)
chain: SAIEESIKAAFEELEKAIKEGKNGVITLKVPGDATEEDIERLIKALEEIAKKAEEHGINGILIDVDGGVKQEHIDRLAKAAEEIEKKYPKVTIIIALSDE
B2: LC3A_free_46_2347 (protein)
chain: YKAEIDIDLLAEDEETLKKAVEEIVEAAKKIAKKYNLKVNIEVEIEKLEDGSYYARIKITLEGETKEDVEAAVNELIDEIDKIAKKYNVAAIISYEIIKT
B3: LC3A_free_46_2352 (protein)
chain: VEAKIEIDLLADDKEKLEKAVEEIIKKIKEIAKKYGLEVEINYEISKLEDGSYYAKIEITLKGEDLEDVKKAVNELINEIEEIAEKYGVSAVISYEIEDV
B4: LC3A_free_0_2121 (protein)
chain: KKTVVELVVILDEKTSEEKAKEAYEELKEKAEELAEENGWEVEVKLDKVDGRHIITVTLTSDEPDIDKGLELERKLSEIAEEIAKKLGLDATIYSSVYLE
B5: LC3A_free_8_2531 (protein)
chain: NVQEMVDLALKELDKLEKIAVEKAKELGLSRTDILELELVIGSAKIDIIEASDKSVEEIYKLFKEELKEILEEAKKYGEELYKEVEKKAKEALKKMEEAK
B6: LC3A_28_1140 (protein)
chain: SALVEAAKAQIEADAEADKDEPEVLLRVTITSEMTVEQAREIMDHVEEVVEKLKDKEKIYIVVDATEPISQEVLDEIVERLEEIEKKYPNVSSIIALPED
B7: LC3A_28_1037 (protein)
chain: DELRRRAEEAVKEAEEQAKKGEEAVVTIKVGKLPTEEAKRIVREALERLIKISKKYGNVKISVVIDVDGDQELVDAIIDVAEEAEKKNPNLTVIIALSEE
B8: LC3A_23_605 (protein)
chain: MYKVEVIVDFIDKPEEAEKKVEELLKKVEELLKKHKDIVKDYEIKVTREALPDGTTYVEVEITIIIDGTKEEAEEIRNELESIASETLPNGVISSEVEEL
B9: LC3A_59_2035 (protein)
chain: SAEAEAAAARVRERGPSVDVVAEVFREVLEKNGLDPELARDLVAALVAVLVEAGLITAEEGAAIRAEADAAIDRLTDVDELVSELRVIILDALLKKNELE
B10: LC3A_141_361 (protein)
chain: ATKKETFTLTAKTEEEAIEVAEKIKEKIREFMEKTGAKEVKVTVTITAYNKKTGEVKTETIVETVTPENLDLFEEGLLIELLSYFEKGADEVKVTVTIES
B11: LC3A_45_1977 (protein)
chain: MAEATLDVLVPRELAEAALEALKRGAERLLEERGPGVEVDLEALEESYRATRDEEEVLLTVRIRAPTRQEALDLADELVEELERELGRPVAAAISVEELP
B12: LC3A_59_2019 (protein)
chain: MEEIEEYREKLREAIDNIDEFVEIVREGLEKFKDDKEKVEALLEEVMEVIVEELGADPEEAEKVLKRMKEIFKTEKDKEKAIELVVDEIRDLLLLTPIEE
B13: LC3A_3_1859 (protein)
chain: MEEIKKEIIELLKSLGRSEEVIEAAERLANLLIERGYKEALETLLEELKKLKDVSDEILLAMFEDLIEALETEDLSEEELIERIEEEARIALNDQEIEEL
B14: LC3A_17_549 (protein)
chain: MEEIKKELEKLLKELEALVKELEKYDPEAAKKLKKKLKEAKKLLEEGKLKEAAETLAEAARELANKLDELEPKHGNEASVLAMEASGLELEAIGLLLKLE
B15: LC3A_3_1857 (protein)
chain: MEEIKKEILELLKKLGRSEETIKAAEELADALIKRGYKKALEKLLEELKKLKNASDELLLDMFKELLAALENEKLNEEELIKKIEEEAKIVKNEQEIIEL
B16: LC3A_147_450 (protein)
chain: VLYEITVDILFKNDPELAEEVEEEIKEIAEKYGGEVEVEREVEQETPTTTLYFVRVTIKFEDEEKALEAEQEISELLDETAKKHPEKFVGAMISIEKIEE
B17: LC3A_28_755 (protein)
chain: ADIEGTIKEAIERAKKAKEEGKEEVIEITVPAGATQADIDKVIEGMEEIAEINKDMKRTTILVNVEAGVAQENLDKLIDAGEEIEEKYPNVTVIFALDEE
B18: LC3A_28_1202 (protein)
chain: SATKAAADAALAEAKALLAAGEEGVVELVVEGKITEEETQYVIDKLEEIAELAAKSGKISIVLDISGEVPEEHQQKLIDKADELEKKYPNVNIIVALEER
B19: LC3A_3_1805 (protein)
chain: ADERIEALLEELRAAGASEETIAAAREVLTLLRERGYLEALETLIEGLRELLDAPDELRLDLLEDVLEYLETNDASEEEVTEFIKEEIRLARSESEIEEL

target: MAP1LC3A, Q9H492; experiment: median log2 fold change of GCK-ALFA target abundance (FLAG IP / Myc IP barcode read proportion) (log2 ratio); each designed protein is fused to an ALFA-tag nanobody in HEK293 cells to bring the named protein to FLAG-tagged glucokinase (GCK); Myc marks an untargeted standard; higher = target protein stabilised (more abundant); conditions: target protein: 3xFLAG-MCP-GCK-ALFA reporter; HEK293 landing pad (RPLP)
Experimental: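 LABEL-seq trans screen in HEK293 landing-pad cells. Each de novo designed 100-aa effector handle, binding the indicated effector (E3 ligase, DUB or autophagy protein), is fused to a constant NbALFA target handle and induced with 2 ug/mL doxycycline. A FLAG-MCP-GCK-ALFA target and a Myc-MCP standard reporter were transfected, and after 48 h circRNA barcodes were recovered by anti-FLAG and anti-Myc IP and sequenced. The value is the median across barcodes (at least 3 per design) of log2(FLAG/Myc read-proportion ratio), with the two transfection replicates pooled. Negative values mean degradation and positive values mean stabilisation of the target.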

| Binder | median log2 fold change |
| --- | --- |
| B1 | -0.0306 |
| B2 | -0.556 |
| B3 | 0.204 |
| B4 | 0.00278 |
| B5 | -0.0124 |
| B6 | -0.0164 |
| B7 | -0.36 |
| B8 | -0.868 |
| B9 | 0.256 |
| B10 | -0.0634 |
| B11 | 0.107 |
| B12 | -0.514 |
| B13 | 0.169 |
| B14 | 0.207 |
| B15 | 0.117 |
| B16 | -0.716 |
| B17 | -0.196 |
| B18 | -0.206 |
| B19 | -0.0069 |
